Records with an inconclusive call do not appear. Unmarked numbers belong to inactive results. Activity calls are given as the source filed them. The call rests on the fitted dose curve.
assay: qHTS assay for small molecule agonists of the antioxidant response element (ARE) signaling pathway - cell viability counter screen (AID 743203); details: ARE-bla HepG2 viability, CellTiter-Glo luminescence, 16 h; series mostly up to 73.3 µM; viability change, negative = cytotoxic: at the top concentration; further: nearly all actives have a fitted effect of over 55% in size
Description: National Center for Advancing Translational Sciences [NCATS]
NIH Chemical Genomics Center [NCGC]
U.S. Environmental Protection Agency [EPA]
National Institutes of Environmental Health Sciences [NIEHS]
National Toxicology Program [NTP]
U.S. Food and Drug Administration [FDA]
Oxidative stress has been implicated in the pathogenesis of a variety of diseases ranging from cancer to neurodegeneration. The antioxidant response element (ARE) signaling pathway plays an important role in the amelioration of oxidative stress. The CellSensor ARE-bla HepG2 cell line (Invitrogen) can be used for analyzing the Nrf2/antioxidant response signaling pathway. Nrf2 (NF-E2-related factor 2) and Nrf1 are transcription factors that bind to AREs and activate these genes. The CellSensor ARE-bla Hep G2 cell line contains a beta-lactamase reporter gene under control of the Antioxidant Response Element (ARE) stably integrated into HepG2 cells. The activation of the report gene under culture conditions can be detected by fluorescence intensity. This cell line has been used to screen the Tox21 10K compound library to identify agonists that induce oxidative stress. The cytotoxicity of the Tox21 compound library against the ARE-bla cell line was tested in parallel by measuring the cell viability using CellTiter-Glo assay (Promega, Madison, WI) in the same wells.
Tox21 Assay Protocol Summary:
ARE-bla HepG2 cells were dispensed at 2,000 cells/5 ul/well in 1536-well white wall/solid bottom plates using a Multidrop Combi (ThermoFisher Scientific, Waltham, MA) dispenser. After the assay plates were incubated at 37C/5% CO2 for 5 hrs, 23 nL of compounds dissolved in DMSO, positive controls or DMSO only was transferred to the assay plate by a pintool work station (Kalypsys, San Diego, CA). The plates were incubated at 37C/5% CO2 for 16 hrs, followed by addition of 4 ul/well of CellTiter-Glo reagent into the assay plates using a Flying Reagent Dispenser (Aurora Discovery, San Diego, CA). After 30 min incubation at room temperature, the luminescence intensity in the assay plates was measured using a ViewLux (PerkinElmer, Shelton, CT) plate reader.
On the % scale 0 is the no-effect control and ±100 the full control effect; potency means the concentration at half of the fitted maximal effect.

Row | Compound | Potency | viability change, negative = cytotoxic
1 | S=C1NC=NC2N=CNC12 (stereo not given) | 8.63 µM (active) | –
2 | Cc1ccc(Cl)c(N)c1Cl | – | -28.1%
3 | O=C1OC(=O)c2cc(-c3ccc4c(c3)C(=O)OC4=O)ccc21 | – | -19.3%
4 | CCCOC(=O)c1ccc(O)cc1 | – | 17.5%
5 | CCCCCCCCOC(=O)c1cc(O)c(O)c(O)c1 | 54.5 µM (active) | –
6 | CCCCCN=C(N)N/N=C/c1c[nH]c2ccc(OC)cc12 | 10.6 µM (active) | –
7 | c1ccc2cc3c4ccccc4c4ccccc4c3cc2c1 | – | -2.56% [at 94.8 µM]
8 | CC(C)c1ccc2sc3ccccc3c(=O)c2c1 | – | -15%
9 | COc1c(Br)cc(Br)c(C)c1Br | – | 8.67%
10 | CN1CC[C@H](c2c(O)cc(O)c3c(=O)cc(-c4ccccc4Cl)oc23)[C@H](O)C1 | – | 9.93%
11 | CN1CCN(c2ccccc2/C=C2\SCCN(c3ccc(Cl)c(Cl)c3)C2=O)CC1 | 24.3 µM (active) | –
12 | O=C(CCCCCCCCc1cccnc1)N1CCC(C=C(c2ccccc2)c2ccccc2)CC1 | 15.4 µM (active) | –
13 | CCCCCCCCCCCCCCCCCCNC(=O)OC1CCN(C(=O)OC[C@H](COC(=O)N(Cc2cccc[n+]2CC)C(=O)c2ccccc2OC)OC)CC1 | 26.6 µM (active) | –
14 | CC(Cc1ccc(O)c(O)c1)C(C)Cc1ccc(O)c(O)c1 (stereo not given) | 61.1 µM (active) | –
15 | CCCCCCCCCCCCN1CCCC1=O | 61.1 µM (active) | –
16 | CCCCCCCCCCCCCCCCC(C(=O)O)C(O)(CC(=O)O)C(=O)O (stereo not given) | 21.1 µM (active) | –
17 | O=C1CCC/C=C\CCCCCCCCCC1 | – | -9.12%
18 | Clc1nc(C(Cl)(Cl)Cl)c(Cl)c(Cl)c1Cl | 30.6 µM (active) | –
19 | C=C1C(CCl)(CCl)C2(Cl)C(Cl)C(Cl)C1(Cl)C2(Cl)Cl (stereo not given) | 60.4 µM (active) | –
20 | CCC(C)(C)c1ccc(CC(C)CN2C[C@@H](C)O[C@@H](C)C2)cc1 (stereo not given in full) | – | -1.38%

Row | Compound | Potency | viability change, negative = cytotoxic
21 | C[C@H]1O[C@@H](O[C@H]2CC[C@@]3(C)[C@H](CC[C@@H]4[C@@H]3C[C@@H](O)[C@]3(C)[C@@H](C5=CC(=O)OC5)CC[C@]43O)C2)C[C@H](O)[C@@H]1O[C@H]1C[C@H](O)[C@H](O[C@H]2C[C@H](O)[C@H](O[C@@H]3O[C@H](CO)[C@@H](O)[C@H](O)[C@H]3O)[C@@H](C)O2)[C@@H](C)O1 | 0.075 µM (active) | –
22 | CN(C)CCOc1ccc(/C(=C(/CCCl)c2ccccc2)c2ccccc2)cc1 | 16.1 µM (active) | –
23 | O=C1CCCCCCCCCCCCCC1 | – | -5.13%
24 | COc1cc(/C=C/C(=O)CC(=O)/C=C/c2ccc(O)c(OC)c2)ccc1O | 54.8 µM (active) | –
25 | CN[C@H]1CC[C@@H](c2ccc(Cl)c(Cl)c2)c2ccc(S(N)(=O)=O)cc21 | 24.3 µM (active) | –
26 | Cc1cc(F)ccc1-c1cc(N2CC[C@@H](O)[C@H]2CO)ncc1N(C)C(=O)C(C)(C)c1cc(C(F)(F)F)cc(C(F)(F)F)c1 | 21.4 µM (active) | –
27 | NCc1cccc(C2CCN(C(=O)c3ccc(C#Cc4ccccc4F)o3)CC2)c1 | 48.6 µM (active) | –
28 | CCSCC | – | -20.9% [at 94.8 µM]
29 | CN1CCN(CCCN2c3ccccc3Sc3ccc(C(F)(F)F)cc32)CC1 | 15 µM (active) | –
30 | CN(C[C@@H](CC[N+]12CCC(C3CCCCC3)(CC1)CC2)c1ccc(Cl)c(Cl)c1)C(=O)c1cc(C(F)(F)F)cc(C(F)(F)F)c1 | 30.6 µM (active) | –
31 | CN(C/C=C/c1ccccc1)Cc1cccc2ccccc12 | – | -26.5%
32 | O=C1OC(O)C(C(Cl)Cl)=C1Cl (stereo not given) | – | -23.6% [at 94.8 µM]
33 | O=C(CCN1CCC(c2ccccc2)C1)c1ccc2c(c1)OCCO2 (stereo not given) | – | -19.5%
34 | COc1cccc(-c2ccc(/C=C\CN3CCCCCC3)cc2Cl)c1 | 54.2 µM (active) | –
35 | O=C(N[C@H](CO)[C@H](O)c1ccc([N+](=O)[O-])cc1)C(Cl)Cl | – | 11.6%
36 | Cc1cc(Br)ccc1NC(=O)CCl | 54.5 µM (active) | –
37 | Cc1ccc2nc(-c3ccc(N)cc3)sc2c1S(=O)(=O)O | – | -10.2%
38 | CN1CCN(CCCN2c3ccccc3Sc3ccc(Cl)cc32)CC1 | 29.8 µM (active) | –
39 | SC1CCCCC1 | – | -1.66% [at 94.8 µM]
40 | N#Cc1nc(Cl)c(Cl)c(Cl)c1Cl | 6.11 µM (active) | –
